In PubChem BioAssay (NCI) one finds growth inhibition data, which are given here for 9 compounds.

The panel holds about 79,000 compounds, 15% with a hit somewhere; the sample as a whole holds those more often. Values without a mark were called inactive. The source made the active and inactive calls. Rule as the data show it: active = growth inhibition above about 70%; inactive = the rest.

Assay [1] can be described thus: NCI Yeast Anticancer Drug Screen. Data for the rad50 strain (AID 155).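 Also: 0% = growth of vehicle-only cultures of the same strain.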 The settings on record: S. cerevisiae rad50 strain growth inhibition, active compounds read high. In short, it runs like this: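 Compounds were tested on a yeast strain with an engineered DNA damage repair alteration; the reported value is growth inhibition normalised to vehicle treatment.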
Assay [2] in a line: NCI Yeast Anticancer Drug Screen. Data for the mec2-1 strain (AID 157). The settings on record: S. cerevisiae mec2-1 strain, active compounds read high. In short, it runs like this: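 Strain: mec2-1 (DNA repair/cell cycle alteration). Compound exposure, then growth measured; inhibition expressed relative to vehicle.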
The nature of assay [3]: NCI Yeast Anticancer Drug Screen. Data for the sgs1 mgt1 strain (AID 161).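 Also: 0% = growth of cultures given vehicle only.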 The settings on record: S. cerevisiae sgs1 mgt1 strain, active compounds read high. The method, boiled down:
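Read-out: growth inhibition vs vehicle controls. Cells: mutant yeast strain deficient in DNA damage repair.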

Assay [4] can be described thus: NCI Yeast Anticancer Drug Screen. Data for the cln2 rad14 strain (AID 165).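 Also: 0% = growth equal to vehicle treated cultures.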 The conditions noted are these: S. cerevisiae cln2 rad14 strain, active compounds read high. The method, boiled down: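 Compounds are applied to the cln2 rad14 yeast strain, and growth is then compared with that of vehicle-treated cultures to give inhibition.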
A short description of assay [5]: NCI Yeast Anticancer Drug Screen. Data for the bub3 strain (AID 167). The conditions noted are these: S. cerevisiae bub3 mutant strain, active compounds read high. The method, boiled down: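 Growth of a checkpoint-deficient yeast mutant is measured after compound exposure. Values represent inhibition relative to vehicle.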
Assay [6] is described as follows: NCI Yeast Anticancer Drug Screen. Data for the mlh1 rad18 strain (AID 175). The settings on record: S. cerevisiae mlh1 rad18 strain growth inhibition, active compounds read high. In short, it runs like this:
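Read-out is yeast growth inhibition, calculated against vehicle-only controls. The compound was applied to a strain engineered with DNA damage repair alterations.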

[7] abbreviates: at 5.0 µM (retest, dose inferred, filed as 0.5).
The mark [8] stands for this setting: at 50.0 µM (retest, dose inferred, filed as 5.0).

As for `O=S(=O)(Sc1ccccc1)C(c1ccccc1)c1ccccc1`, the growth inhibition is 3% in assay [1] (setting [7]); 72% (active) in assay [1] (setting [8]); -21.6% in assay [1] (at 50.0 µM); 2% in assay [2] (setting [7]); 71% (active) in assay [2] (setting [8]); -1.25% in assay [2] (at 50.0 µM). Moreover, the growth inhibition in assay [3] (setting [7]) is 2%; in assay [3] (setting [8]), 66%; in assay [3] (at 50.0 µM), 14.1%; in assay [4] (setting [7]), 1%; in assay [4] (setting [8]), 28%; in assay [4] (at 50.0 µM) it was -12.8%. In addition, the growth inhibition in assay [5] (setting [7]) was -4%; in assay [5] (setting [8]), 97% (active); in assay [5] (at 50.0 µM), 62%; in assay [6] (setting [7]), 4%; in assay [6] (setting [8]), 72% (active); in assay [6] (at 50.0 µM), 6.85%.

Turning to `CC(=O)/C(=C\c1ccco1)C(=O)Nc1ccccc1`, the growth inhibition is 2% in assay [1] (setting [7]); 23% in assay [1] (setting [8]); 73.1% (active) in assay [1] (at 50.0 µM); 0% in assay [2] (setting [7]); 21% in assay [2] (setting [8]); 48.2% in assay [2] (at 50.0 µM). Also, the growth inhibition in assay [3] (setting [7]) is 13%; in assay [3] (setting [8]) it was 26%; in assay [3] (at 50.0 µM), 80.2% (active); in assay [4] (setting [7]), 6%; in assay [4] (setting [8]), 23%; in assay [4] (at 50.0 µM), 92.4% (active). Besides, the growth inhibition was -4% in assay [5] (setting [7]); 58% in assay [5] (setting [8]); 91.2% (active) in assay [5] (at 50.0 µM); 6% in assay [6] (setting [7]); 37% in assay [6] (setting [8]); 94.7% (active) in assay [6] (at 50.0 µM).

For `CSc1nc(=Nc2ccccc2)sn1-c1ccccc1`, the growth inhibition was 10% in assay [1] (setting [7]); 98% (active) in assay [1] (setting [8]); 98.8% (active) in assay [1] (at 50.0 µM); 26% in assay [2] (setting [7]); 98% (active) in assay [2] (setting [8]); 99.5% (active) in assay [2] (at 50.0 µM). The growth inhibition is 27% in assay [3] (setting [7]); 98% (active) in assay [3] (setting [8]); 99.2% (active) in assay [3] (at 50.0 µM); 27% in assay [4] (setting [7]); 97% (active) in assay [4] (setting [8]); 99.4% (active) in assay [4] (at 50.0 µM). Also, the growth inhibition is 41% in assay [5] (setting [7]); 98% (active) in assay [5] (setting [8]); 99.3% (active) in assay [5] (at 50.0 µM); 15% in assay [6] (setting [7]); 98% (active) in assay [6] (setting [8]); 99% (active) in assay [6] (at 50.0 µM).

Regarding `O=C1/C(=C/c2cccc(O)c2)COc2ccccc21`, the growth inhibition was 21% in assay [1] (setting [7]); 95% (active) in assay [1] (setting [8]); 93.8% (active) in assay [1] (at 50.0 µM); 34% in assay [2] (setting [7]); 98% (active) in assay [2] (setting [8]); 96.1% (active) in assay [2] (at 50.0 µM). Further, the growth inhibition in assay [3] (setting [7]) was 63%; in assay [3] (setting [8]), 98% (active); in assay [3] (at 50.0 µM), 96.2% (active); in assay [4] (setting [7]), 9%; in assay [4] (setting [8]), 95% (active); in assay [4] (at 50.0 µM), 91.6% (active). In addition, the growth inhibition in assay [5] (setting [7]) was 58%; in assay [5] (setting [8]), 95% (active); in assay [5] (at 50.0 µM), 95.8% (active); in assay [6] (setting [7]), 77% (active); in assay [6] (setting [8]), 97% (active); in assay [6] (at 50.0 µM) it was 96.8% (active).

For `CC(=O)c1c(-c2ccc(Cl)cc2)c(-c2ccc(Cl)cc2)nn(CCO)c1=O`, the growth inhibition is 12% in assay [1] (setting [7]); 86% (active) in assay [1] (setting [8]); 97.8% (active) in assay [1] (at 50.0 µM); 4% in assay [2] (setting [7]); 76% (active) in assay [2] (setting [8]); 97.9% (active) in assay [2] (at 50.0 µM). Besides, the growth inhibition in assay [3] (setting [7]) is 2%; in assay [3] (setting [8]), 89% (active); in assay [3] (at 50.0 µM), 98.2% (active); in assay [4] (setting [7]) it was 3%; in assay [4] (setting [8]), 78% (active); in assay [4] (at 50.0 µM), 89.3% (active). Also, the growth inhibition in assay [5] (setting [7]) is 4%; in assay [5] (setting [8]), 78% (active); in assay [5] (at 50.0 µM), 92.1% (active); in assay [6] (setting [7]), 4%; in assay [6] (setting [8]), 80% (active); in assay [6] (at 50.0 µM) it was 97.8% (active).

As to `C=C1C(=O)C23CC[C@H]4C(C)(CCC[C@]4(C)C(=O)O)[C@@H]2CCC1C3` (some centres not stated), the growth inhibition in assay [1] (setting [7]) was 94% (active); in assay [1] (setting [8]), 99% (active); in assay [1] (at 50.0 µM), 90.5% (active); in assay [2] (setting [7]), 96% (active); in assay [2] (setting [8]), 99% (active); in assay [2] (at 50.0 µM), 93.7% (active). Also, the growth inhibition in assay [3] (setting [7]) was 93% (active); in assay [3] (setting [8]) it was 99% (active); in assay [3] (at 50.0 µM) it was 93% (active); in assay [4] (setting [7]), 72% (active); in assay [4] (setting [8]) it was 99% (active); in assay [4] (at 50.0 µM) it was 88.3% (active). For the same compound, the growth inhibition in assay [5] (setting [7]) is 95% (active); in assay [5] (setting [8]) it was 99% (active); in assay [5] (at 50.0 µM) it was 92% (active); in assay [6] (setting [7]) it was 97% (active); in assay [6] (setting [8]) it was 99% (active); in assay [6] (at 50.0 µM) it was 92.7% (active).

Turning to `CC1CCCC(C(O)(C(=O)O)C2CCCC(C)C2)C1` (configuration not stated), the growth inhibition in assay [1] (setting [7]) is 15%; in assay [1] (setting [8]), 72% (active); in assay [1] (at 50.0 µM) it was 66.3%; in assay [2] (setting [7]), 29%; in assay [2] (setting [8]), 81% (active); in assay [2] (at 50.0 µM) it was 43%. Besides, the growth inhibition in assay [3] (setting [7]) was 8%; in assay [3] (setting [8]) it was 70% (active); in assay [3] (at 50.0 µM), 56.5%; in assay [4] (setting [7]) it was 68%; in assay [4] (setting [8]) it was 98% (active); in assay [4] (at 50.0 µM) it was 33.2%. Further, the growth inhibition in assay [5] (setting [7]) is 14%; in assay [5] (setting [8]) it was 97% (active); in assay [5] (at 50.0 µM) it was 25.4%; in assay [6] (setting [7]), 15%; in assay [6] (setting [8]), 79% (active); in assay [6] (at 50.0 µM) it was 69.7%.

As to `CC1CCC2(CC1)NC1=C(CC(C)CC1)C1=C2CC(C)CC1` (configuration not stated), the growth inhibition was 46% in assay [1] (setting [7]); 87% (active) in assay [1] (setting [8]); 3.8% in assay [1] (at 50.0 µM); 28% in assay [2] (setting [7]); 85% (active) in assay [2] (setting [8]); -29.6% in assay [2] (at 50.0 µM). Further, the growth inhibition in assay [3] (setting [7]) was -1%; in assay [3] (setting [8]), 27%; in assay [3] (at 50.0 µM), -21.9%; in assay [4] (setting [7]) it was 14%; in assay [4] (setting [8]) it was 26%; in assay [4] (at 50.0 µM) it was 13.2%. For the same compound, the growth inhibition is -16% in assay [5] (setting [7]); 17% in assay [5] (setting [8]); -4.4% in assay [5] (at 50.0 µM); 32% in assay [6] (setting [7]); 89% (active) in assay [6] (setting [8]); 10.4% in assay [6] (at 50.0 µM).

Regarding `O=[N+]([O-])c1cccc2c1[nH]c1c(-c3ccccc3)nccc12`, the growth inhibition was 2% in assay [1] (setting [7]); 83% (active) in assay [1] (setting [8]); 87.8% (active) in assay [1] (at 50.0 µM); 4% in assay [2] (setting [7]); 83% (active) in assay [2] (setting [8]); 47.8% in assay [2] (at 50.0 µM). Further, the growth inhibition in assay [3] (setting [7]) was 4%; in assay [3] (setting [8]) it was 93% (active); in assay [3] (at 50.0 µM) it was 81% (active); in assay [4] (setting [7]) it was 0%; in assay [4] (setting [8]) it was 67%; in assay [4] (at 50.0 µM), 80.3% (active). Further, the growth inhibition in assay [5] (setting [7]) was 1%; in assay [5] (setting [8]), 67%; in assay [5] (at 50.0 µM) it was 40%; in assay [6] (setting [7]), 0%; in assay [6] (setting [8]), 89% (active); in assay [6] (at 50.0 µM), 89.8% (active).
